Results as given in ChEMBL document CHEMBL3433997, “St. Jude Leishmania screening dataset” (2016).

Experiments:
Assay type in all cases: functional
[1] = target: Solute carrier family 2, facilitated glucose transporter member 1 (Homo sapiens) (UniProt P11166); test: ST_JUDE_LEISH: Cytotoxicity at 2uM final concentration against transgenic Leishmania Mexicana promastigotes LmGLUT1 that are glucose transport deficient and complemented with the human glucose transporter GLUT1. Activity is measured by DNA content using SYBR green in vitro
Sequence of Solute carrier family 2, facilitated glucose transporter member 1 (Homo sapiens) (P11166 whole entry): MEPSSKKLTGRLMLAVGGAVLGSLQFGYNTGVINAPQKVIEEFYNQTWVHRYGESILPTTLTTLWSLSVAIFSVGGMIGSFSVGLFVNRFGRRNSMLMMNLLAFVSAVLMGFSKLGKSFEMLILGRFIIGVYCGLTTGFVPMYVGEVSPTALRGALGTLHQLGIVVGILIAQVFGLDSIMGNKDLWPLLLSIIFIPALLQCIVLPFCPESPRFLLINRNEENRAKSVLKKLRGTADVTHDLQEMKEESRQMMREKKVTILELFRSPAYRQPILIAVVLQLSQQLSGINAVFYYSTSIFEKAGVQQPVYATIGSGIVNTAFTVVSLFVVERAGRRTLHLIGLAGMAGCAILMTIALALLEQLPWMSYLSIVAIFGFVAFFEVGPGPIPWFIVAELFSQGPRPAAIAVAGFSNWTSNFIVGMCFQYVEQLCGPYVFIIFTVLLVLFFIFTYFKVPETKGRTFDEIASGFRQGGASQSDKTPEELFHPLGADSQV

[2] = target: Hexose transporter 1 (Plasmodium falciparum) (UniProt O97467); test: ST_JUDE_LEISH: Cytotoxicity at 2uM final concentration against transgenic Leishmania Mexicana promastigotes LmPfHT that are glucose transport deficient and complemented with the Plasmodium falciparum hexose transporter. Activity is measured by DNA content using SYBR green in vitro
[3] = target: Glucose transporter (Leishmania mexicana) (UniProt O61059); test: ST_JUDE_LEISH: Cytotoxicity at 2uM final concentration against transgenic Leishmania Mexicana promastigotes LmGT2 that are glucose transport deficient and complemented with the L. Mexicana glucose transporter 2. Activity is measured by DNA content using SYBR green in vitro

Structure (SMILES) | inhibition [1] [%] | inhibition [2] [%] | inhibition [3] [%]
Cc1cc(C(=O)Nc2ccc3c(c2)CCN3C2CCN(Cc3cccc(F)c3F)C2)no1 (configuration not stated) | -0.4 | -0.88 | 0.24
O=C1OC(c2ccccc2)(c2ccccc2)CN1C1CCN(Cc2ccc(O)c(Cl)c2)C1 (configuration not stated) | 1.71 | 1.04 | -0.68
COc1ccccc1C1CCN(C2CCC(NC(=O)/C=C/c3ccc(C(F)(F)F)cc3)CC2)CC1 (configuration not stated) | 1.41 | 2.17 | 2.85
CO/C(=C\C=C\c1cc2cc(Cl)c(Cl)cc2[nH]1)C(=O)NCCCNCCN(C)c1ccccc1 | 4.77 | 2.76 | 1.74
Cc1nc(C)c(-c2ccc(Br)cc2)c(O)c1Br | -0.12 | -1.35 | -2.85
COc1cc2c(cc1NC(=O)CN1CCN(C(=O)c3ccco3)CC1)oc1ccccc12 | 4.29 | 2.47 | -0.96
CC(=O)Nc1nc(C(=O)Nc2ccc(-c3cccc(-c4nc5ccccc5[nH]4)c3)cc2)cs1 | 1.93 | 2.85 | 0.42
COc1ccc(CNCCc2cccs2)cc1-c1ccc(OC)c(S(=O)(=O)NCCN2CCCC2)c1 | 3.2 | 1.85 | 3.49
NOCCCCOc1ccc(Br)cc1 | 3.74 | 5.13 | 2.59
CCOC(=O)c1nc(-c2ccccc2)[nH]c1-n1nc(C)cc1C | 1.44 | 0.92 | 0.66
COc1ccc(C(=O)N2CCc3cc4nccc(N5CCN6CCC[C@H]6C5)c4cc32)cc1 | 2.59 | 3.64 | 4.3
CC(=O)CSC(C=Cc1ccc(N(C)C)cc1)=Nc1ccccc1 | 85.4 | 83.3 | 63.3
COc1c(C=NNc2nc(=Nc3ccccc3)[nH]c(=Nc3ccccc3)[nH]2)ccc(Br)c1O | 11.3 | 11.7 | 9.27
COc1ccc(NC(=O)/C=C/c2ccc(Cl)c(Cl)c2)cc1N1CCN(C)CC1 | 9.73 | 4.85 | 6.48
COc1cc(C(=O)Nc2cccc(-c3cn4cccc(C)c4n3)c2)cc(OC)c1OC | 15.8 | 10.9 | 10.5
CCOc1cc(C(=O)NCCc2ccc(Cl)c(Cl)c2)ccc1-c1nc2cc(Cl)ccc2[nH]1 | 1.92 | 0.01 | 1.26
COc1ccc2[nH]ccc(=NN=Cc3cccc(Cl)c3)c2c1 | 15.1 | 14.8 | 11.7
c1cc(Nc2nc(-c3ccc(-c4csc(Nc5ccncc5)n4)cc3)cs2)ccn1 | -1.93 | -1.56 | -1.05
COc1ccc2nccc([C@@H](O)CN3CCC(NC(=O)/C=C/c4cccc(C)c4)CC3)c2c1 | 11 | 9.47 | 3.43
CN1CCC(NCc2cccc(-c3ccc(S(=O)(=O)NCCN4CCCC4)s3)c2)CC1 | 4.8 | 5.43 | 0.76
CN1CCN(c2ccc(-c3cccc(NC(=O)c4cccc([N+](=O)[O-])c4)c3)nn2)CC1 | 3.29 | 1.6 | 1.84
Cc1cc(N)nc2ccc(-c3cccc(CN)c3)cc12 | 0.78 | 0.76 | -2.14
Cn1nccc1C(=O)NCCNCc1cccc(-c2ccc(-c3nc4cc(C(F)(F)F)ccc4[nH]3)cc2)c1 | -3.3 | -1.43 | -2.04
COc1ccc2ncc(Cl)c(CCN3CCC(NCc4ccc5c(n4)NC(=O)CS5)CC3)c2c1 | 7.16 | 11 | 2.97
COc1cc(C(=O)NC2CCN(Cc3ccccc3)CC2)ccc1-c1nc2c(Cl)cc(C(F)(F)F)cc2[nH]1 | 5.51 | 3.32 | 3.49

Structure (SMILES) | inhibition [1] [%] | inhibition [2] [%] | inhibition [3] [%]
Cc1cccc2nc(-c3cccc(-c4cccc(NC(=O)NCc5cccc(F)c5)c4)c3)[nH]c12 | 4.66 | 6.34 | 5.41
Cc1cccc(-c2ccc(NC(=O)C3CCN(Cc4cccc(O)c4)CC3)cc2)c1 | 0.07 | 1.99 | -0.58
CCN(CCO)CCCC(C)Nc1ccnc2cc(Cl)ccc12 (configuration not stated) | 7 | 7.44 | 6.05
CNC(=O)Cc1ccc(C(=O)Nc2cccc(-c3ccc(-c4nc5cccc(C)c5[nH]4)s3)c2)cc1 | 3.65 | 2.74 | 1.79
CC(=O)N1CCC(C(=O)Nc2ccc(-c3cccc(-c4nc5cccc(C)c5[nH]4)c3)cc2)CC1 | 2.37 | 0.21 | 0.44
O=c1cc(NCCCCNCc2cccc(C(F)(F)F)c2)[nH]c2ccccc12 | 9.62 | 7.88 | 5.78
c1ccc(-c2cc(NCc3cccc4ccccc34)c3[nH]ncc3n2)cc1 | 5.11 | 5.96 | 6.54
COc1ccc2nccc([C@@H](O)CN3CCC(NCc4ccc5c(c4)NC(=O)C(C)(C)O5)CC3)c2c1 | 7.93 | 8.24 | 3.18
CC1CN(Cc2ccccc2)CCN1c1ccc(NC(=O)c2cccs2)cc1 (configuration not stated) | 10.9 | 12.3 | 10.8
COc1cc(C(=O)N2COCC(CCCN3CCC(N4CCCC4)CC3)(c3ccc(Cl)c(Cl)c3)C2)cc(OC)c1OC (configuration not stated) | 3.3 | 3.39 | 3.67
CC1N=C(N)N=C(N)N1OCc1cccc2ccccc12 (configuration not stated) | 1.93 | 0.04 | 1.84
Nc1nc(N)c2cc(NC(=O)c3ccc(Cl)c(Cl)c3)ccc2n1 | 5.31 | 2.01 | 4.8
COc1ccc2c(c1)C(C)(CCCN(C)C)C(=O)N2C (configuration not stated) | 1.02 | 1.36 | 2.15
Cc1cc(N2CCCC2)nc(Nc2ccc(NC(=O)c3cccc(F)c3)cc2)n1 | 33.5 | 14.7 | 16.2
CN(CCC(O)c1ccc(Cl)c(Cl)c1)CC1CC1C(=O)c1ccccc1 (configuration not stated) | 4.57 | 4.62 | 5.49
O=C(Cc1cccc2ccccc12)NC1CCN(c2ccnc3cc(Cl)ccc23)C1 (configuration not stated) | -2.29 | -1.67 | -0.88
CC(=O)Nc1cccc(C(=O)Nc2cccc(-c3ccc(-c4nc5cccc(C)c5[nH]4)cc3)c2)c1 | 0.33 | 1.27 | 4.99
N#Cc1ccc(CN2CCC(Oc3ccc(NC(=O)c4cccs4)cc3Cl)CC2)cc1 | 5 | 10.5 | 8.03
O=[N+]([O-])c1ccc2c(c1)c1ccccc1n2Cc1ccccc1O | 0.12 | 1.04 | -2.69
Cc1cccc(S(=O)(=O)Nc2cccc(CCN3CCC(N4CCCCC4)CC3)c2)c1 | 3.99 | -1.11 | 0.97
COc1ccc(CN2CCC(CNCCc3ccccc3Cl)CC2)cc1 | 19.2 | 11.1 | 12.5
COc1cccc(C(=O)NC(c2ccccc2OC)c2cc(Cl)c3cccnc3c2O)c1 (configuration not stated) | -1.87 | -2.45 | 0.13
O=C(N[C@@H](Cc1ccccc1)C(=O)NC1CCCCC1)c1ccc(O)c(-c2cccc(C(F)(F)F)c2)c1 | 3.98 | 5.95 | 5.39
O=C(/C=C/c1ccc(Cl)c(Cl)c1)NCCCCCN1CCN(C(=O)Nc2cccc(F)c2)CC1 | 3.99 | 2.95 | 2.33
Clc1ccc2c(NN=Cc3ccco3)ccnc2c1 | 3.59 | 3.49 | 0.47

Structure (SMILES) | inhibition [1] [%] | inhibition [2] [%] | inhibition [3] [%]
O=C(CN1CCC2(CCC1=O)CC(=O)c1ccccc1O2)NCCN1CCOCC1 (configuration not stated) | 2.45 | 7.44 | 4.93
NCc1ccc(CNCc2cccc(-c3cccc(-c4nc5ccccc5[nH]4)c3)c2)cc1 | 1.02 | -3.61 | 3.76
OC(CN(Cc1ccccc1)Cc1ccccc1)Cn1c2ccc(Cl)cc2c2cc(Cl)ccc21 (configuration not stated) | -0.34 | 0.27 | 1.37
c1ccc(CN2CCC(NCc3ccc(-c4cccc(CNC5CCCC5)c4)cc3)CC2)cc1 | 15.8 | 8.03 | 0.89
CC[C@H](C)CNC(=O)c1cncc(-c2ccc(CNCCCc3ccccc3)cc2)c1 | 1.47 | -1.11 | -2.21
Cc1cc(CN2CCC(C(=O)Nc3ccc(-c4nc5ccccc5[nH]4)cc3)CC2)oc1C | 13.2 | 16 | 2.24
Cc1cc(NC2CCN(CC3CCCCC3)CC2)nc(Nc2ccccc2Cl)n1 | 2.86 | 6.27 | 0.85
CCCOc1cccc(C(=O)N[C@@H](Cc2ccccc2)[C@H](O)CNCc2cccc(OC)c2)c1 | 0.22 | 0.92 | -3.25
O=S(=O)(Nc1cc2c(cc1OCCCN1CCCCC1)CCNCC2)c1ccc(-c2ccc(Cl)cc2)cc1 | 1.29 | -0.13 | -0.37
Cc1nc(N)nc(N)c1OCCCOc1cccc(Cl)c1Cl | 65.6 | 65.8 | 56.7
NC1=NC(c2ccccc2)(c2ccccn2)C(=O)N1CCCc1ccccc1 (configuration not stated) | 6.44 | 2.19 | 1.77
Cc1cccc2nc(-c3ccc(-c4ccc(C(=O)NCCN5CCCC5)cc4)cc3)[nH]c12 | 0.86 | -1.27 | -0.61
O=S(=O)(c1cccc(Br)c1)N1CCCCC(c2ccc(C(F)(F)F)cc2)=N1 | 1.84 | 3.68 | 2.2
COc1cc(NC(=O)N2CCOC(CCN3CCC(c4ccccc4)CC3)(c3ccc(Cl)c(Cl)c3)C2)cc(OC)c1OC (configuration not stated) | 3.7 | 2.95 | 1.05
Nc1nc(N)c2cc(NS(=O)(=O)c3ccc(-c4ccccc4)cc3)ccc2n1 | 4.33 | 3.47 | 3.56
COc1c(C2CCN(CCCCNC(=O)c3cc(-c4ccc(Cl)cc4)sc3C)CC2)ccc2c1CCCC2 | 0.21 | 2.22 | -2.53
COc1ccc(CNCc2cccc(-c3ccc(-c4nc5cccc(C)c5[nH]4)s3)c2)cc1 | 3.18 | 2.97 | 2.36
Cc1cc(=O)c(-c2ccc(Oc3cccc(OC(F)(F)F)c3)cc2)c(C)[nH]1 | 1.89 | 1.17 | -1.14
O=C(NCCCNc1nc2ccccc2[nH]1)c1cccc(OC(F)(F)F)c1 | 2.27 | -0.62 | 1.46
Cc1ccccc1C1CCN(C2CCC(NC(=O)c3cc(-c4ccc(Cl)cc4)cs3)CC2)CC1 (configuration not stated) | 2.23 | 3.13 | -2.52
O=C(Nc1ccc(N2CCCCC2)c(Cl)c1)c1ccco1 | 0.11 | 0.86 | -1.58
CCN(CCCN1CCCCC1)c1cc(C)nc(Nc2ccc(C)c(Cl)c2)n1 | 3.02 | 2.33 | 1.16
CCC[C@@H]([C@@H](CC1CCCCC1)C(=O)NC(C(=O)Nc1nccs1)C(CC)c1ccccc1)N(O)C=O (some centres not stated) | 0.29 | 0.04 | 0.64
O=C(Nc1cccc(-c2nn3ncccc3c2-c2ccnc(Nc3cccc(-c4cnco4)c3)n2)c1)c1c(F)cccc1F | 6.24 | 7.13 | 2.26
